KB-3-1 tox = qHTS assay for MDR1-selective chemotherapeutics: Primary screen using the parental adenocarcinoma cell KB-3-1; KB-3-1 viability, CellTiter-Glo ATP luminescence, 72 h; Potency, µM (highest dose often 46.1 µM), usual class: cytotoxic; actives 1.4% (n = 400,000); AID 1347075, 2019; also: % is scaled to controls: 0 for no effect and ±100 for the full control effect; nearly all actives have a fitted effect of over 60% in size
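Luminescent ATP read-out (CellTiter-Glo) measures survival of drug-naive KB-3-1 cells after 72 h compound exposure at 37 °C. Titration series was screened from lowest to highest concentration, with DMSO vehicle plates as background controls.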
HT1080NT lethal = qHTS for induction of synthetic lethality in tumor cells producing 2HG: qHTS for the HT-1080-NT fibrosarcoma cell line | HT-1080-NT fibrosarcoma viability, CellTiter-Glo ATP luminescence, 48 h | AID 686970, 2013 | Potency, µM (doses to about 46.1 µM), inactives show at the top dose activity, negative = less viability, most hits filed as cytotoxic | actives 1.6% (n = 360,000);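 also: NT is the 2HG producing partner of a matched IDH1 knockdown line; 0% = DMSO-treated cells and -100% = media-only wells without cells; nearly all actives have a fitted effect of over 55% in size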
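HT-1080-NT; 750 cells/well; 5% FBS RPMI; 48 h compound, 37 degrees C; CellTiter-Glo luminescence; curve fitting and curve-class assignment.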
KB-V1 MDR tox = qHTS assay for MDR1-selective chemotherapeutics: Primary screen using the drug-selected MDR subline cells KB-V1; KB-V1 MDR cells viability, CellTiter-Glo, 72 h; Potency, µM (doses to about 46.1 µM), hits mostly cytotoxic; actives 3.4% (n = 400,000); also: % is scaled to controls: 0 for no effect and ±100 for the full control effect; nearly all actives have a fitted effect of over 60% in size
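KB-V1 MDR subline cells in DMEM (phenol-red free, 10% FBS) exposed to compounds in qHTS concentration series for 72 h at 37 degrees C. Viability read by CellTiter-Glo luminescence; concentration-effect curves fitted after normalization and correction.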
SW480 rereplic = A quantitative high throughput screen for small molecules that induce DNA re-replication in SW480 colon adenocarcinoma cells. SW480 DNA re-replication, Hoechst DNA content imaging, 48 h. Potency, µM (doses to about 46.1 µM), without a hit: top-dose re-replication activation, usual class: activators. actives 1.8% (n = 340,000). AID 624297, 2012; also: % of control where 0% means no effect; nearly all actives have a fitted effect of over 55% in size
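First, 250 cells per well were seeded. Next, compound or vehicle (23 nL) was pinned in, plates sat 48 hr at 37 C. Finally Hoechst was added for 40 min before fluorescence scanning.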
MCF10A rerep = A quantitative high throughput screen for small molecules that induce DNA re-replication in MCF 10a normal breast cells; Potency, µM (highest dose often 46.1 µM), for the others: at the highest dose activity, positive = re-replication, most hits filed as activators; actives 2.9% (n = 350,000); MCF 10A DNA re-replication, Hoechst nuclear intensity, 48 h; also: % of control where 0% means no effect; nearly all actives have a fitted effect of over 50% in size
HT1080 IDH1KD tx = qHTS for induction of synthetic lethality in tumor cells producing 2HG: qHTS for the HT-1080-IDH1KD cell line. HT-1080 IDH1 knockdown viability, ATP luminescence, 48 h. Potency, µM (series often up to 46.1 µM), for the others: at the top dose activity, negative = toxicity, hits mostly cytotoxic. actives 2% (n = 360,000). AID 686971, 2013;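 also: 0% = DMSO wells and -100% = cell-free medium wells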
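In this qHTS, HT-1080 cells depleted of IDH1 are exposed for 48 h at 37 °C to compound titrations. Toxicity is scored from CellTiter-Glo luminescence, with DMSO as full viability and medium alone as none.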
* hit, by the source's call; i = inactive; u = inconclusive; x = no result given; ! = not active in a repeat. Compounds with a hit are over-represented: about 7.9% of the library has one in this group of screens. Calls follow the shape of the dose curve; as a rule, active = well fitted curve in the direction sought with a large enough effect; inconclusive = small, poorly fitted or top-dose-only effect, or another doubt; inactive = no such curve, though single readings can be large; an effect the other way counts as inactive or inconclusive. Potency is read from the fitted curve at half-maximal effect.

SMILES | KB-3-1 tox | HT1080NT lethal | KB-V1 MDR tox | SW480 rereplic | MCF10A rerep | HT1080 IDH1KD tx
O=C(Nc1ccccc1)Nc1ccc(Cl)c([N+](=O)[O-])c1 | u | 14.2% | u | u | 14.6µM* | -0.1%
Cc1nonc1OCC(C)(COc1nonc1C)NC(=O)c1ccc(Cl)cc1 | u | u | 4.11µM* | 0.4% | -0.8% | -28.0%
O=C(NCCN1CCCCCC1)C1CCN(S(=O)(=O)N2CCOCC2)CC1 | i | 8.2% | i | -6.2% | -6.0% | 1.0%
CC(=O)N(C)Cc1ccc(C(=O)CCl)cc1 | i | -1.9% | i | u | 13µM* | -16.3%
COc1ccccc1CN(C)C(=O)c1cc(-c2cccs2)nc2ccccc12 | u | u | u | 9.6% | 18.4µM* | u
COc1ccc(/C=N/Nc2ccc([N+](=O)[O-])cc2)cc1O | u | -27.5% | u | 16.4µM* | 11.6µM* | u
CS(=O)(=O)N1CCCC(C(=O)NCCc2ccccc2)C1 (stereo not given) | i | 20.6% | i | 16.4µM* | u | 2.3%
OC(CN1CCCCC1)Cn1c2ccccc2c2cc(Br)ccc21 (stereo not given) | u | 23.1µM* | 16.4µM* | u | u | u
N/C(=N\c1nc2ccccc2o1)NC(=O)c1cccc(Cl)c1 | i | 22.7% | i | 4.11µM* | -16.1% | 25.0%
CCOC(=O)c1c(CSC(=N)N)n(-c2ccc(Br)cc2)c2cc(Br)c(OC(C)=O)cc12 | i | 12.9% | i | u | 10.3µM* | -6.9%
Cc1ccc(/C=N/Nc2cc(C)nc(NCc3ccccc3)n2)cc1 | i | u | i | u | u | u
CNS(=O)(=O)c1cccc(C(=O)OCC(=O)NC(C)CCc2ccccc2)c1 (stereo not given) | i | 7.6% | i | -9.4% | 4.3% | 0.0%
CCOC(=O)N1CCN(C(=O)C[C@@H]2C[C@@]3(C(=O)OC)CCCCC=C3N(Cc3ccc(Cl)cc3Cl)C2=O)CC1 | i | -26.4% | u | x | x | -25.5%
CC(=O)Nc1cc2c3c(cccc3c1)-c1ccccc1-2 | i | -14.0% | i | 16.4µM* | 2.31µM* | -27.3%
CCOC(=O)CSc1nnc([C@H](Cc2ccccc2)NC(=O)OC(C)(C)C)o1 | i | 8.3% | i | 1.3% | -3.9% | -21.1%
CCCOc1c(Br)cc(C2C3=C(CCCC3=O)N(C)C3=C2C(=O)CCC3)cc1OC | i | -2.1% | u | u | -1.6% | -3.1%
COc1ccc(-c2oc3ncnc(NCCN4CCOCC4)c3c2-c2ccc(OC)cc2)cc1 | u | 0.9% | u | 7.8% | u | -1.5%
CCSc1ccccc1C(=O)N1CCCC1 | i | -4.4% | i | -7.5% | -4.7% | -5.8%
CCOc1ccc(NS(=O)(=O)c2ccc(NS(=O)(=O)c3ccc(SC)cc3)cc2)cc1 | i | -29.7% | 23.1µM* | 0.0% | u | -25.8%
COc1ccc(CNC(=O)c2sc(=O)n(Cc3cc(C(C)=O)ccc3OC)c2C)cc1 | i | 2.9% | u | x | x | 8.7%
Cc1nn(-c2ccccc2)c2c1N(CC(=O)N1CCN(c3ccc(Cl)cc3)CC1)C(=O)CS2 | i | x | i | x | x | x
COc1ccccc1CNS(=O)(=O)c1ccc(-c2cnc(C3CC3)o2)cc1 | u | 4.61µM* | 5.8µM*! | u | u | u
Cc1ccc(NC(=O)CC(=O)Nc2ccc(C)cc2C)c(C)c1 | u | 1.8% | i | 0.6% | 9.0% | 3.8%
CC(=O)c1c(C)[nH]c(C(=O)NCc2ccccc2Cl)c1C | i | -0.4% | 23.1µM* | -10.8% | 2.1% | -0.6%
CSCCC(NS(=O)(=O)c1cccs1)C(=O)NCc1ccc(C)cc1 (stereo not given) | i | 0.9% | u | 0.164µM* | 3.0% | 5.8%
SMILES | KB-3-1 tox | HT1080NT lethal | KB-V1 MDR tox | SW480 rereplic | MCF10A rerep | HT1080 IDH1KD tx
N#Cc1ccccc1NC(=O)C1SC(=Nc2ccccc2)C(C(=O)Nc2ccc(Cl)cc2)=C1N (stereo not given) | 5.17µM* | -22.0% | 6.51µM* | 1.7% | u | -5.4%
COc1ccc(-c2[nH]c(-c3cccc(OC)c3)nc2SCC(=O)NC2CCCC2)cc1 | u | -21.8% | i | -2.4% | 13.2% | u
Cc1ccc2c(CC(=O)Nc3nnc(C(C)C)s3)coc2c1C | i | x | i | x | x | x
CCN(C(=O)COC(=O)c1ccccc1SCC(=O)N1CCCC1)C1CCS(=O)(=O)C1 (stereo not given) | i | 0.5% | i | -0.2% | -1.3% | -4.3%
C=CCn1c(SCN2C(=O)c3ccccc3C2=O)nc2ccc(Cl)cc2c1=O | u | -1.4% | 16.4µM* | -7.7% | 3.9% | 0.3%
Cc1noc(C)c1COc1ccc(C(=O)N2CCN(c3cccc(Cl)c3)CC2)cc1 | i | 15.0% | i | -3.6% | u | 2.4%
CC1=C(C(=O)Nc2cccnc2)C(c2ccccc2)n2nc(SCc3ccccc3F)nc2N1 (stereo not given) | i | x | u | x | x | x
CCN(CC)c1ccc(/C=N/NC(=O)C(O)c2ccccc2)cc1 (stereo not given) | i | -27.6% | i | 0.0% | 1.5% | -13.2%
COc1ccccc1CNC(=O)CCc1cn(C)c2ccccc12 | i | 14.0% | i | -11.0% | 9.4% | 6.3%
COCCN(CC(=O)Nc1cccc(C)c1C)C(=O)c1cc2c(s1)CCC2 | i | 0.1% | 7.31µM* | -1.0% | 2.1% | 0.4%
Cc1ccc(NC(=O)c2cccc(N3C(=O)C4C5CCC(C5)C4C3=O)c2)c(C)c1 (stereo not given) | i | 0.7% | 4.11µM* | 32.6% | -1.3% | 16.5%
CC(C)c1ccc(NC(=O)Nc2nc(C(N)COCc3ccccc3)cs2)cc1 (stereo not given) | u | 20.6µM* | u | x | x | u
CCC1CCCCN1C(=O)COc1cccc2c1CCN(C)C2=O (stereo not given) | i | -0.5% | 20.6µM* | -5.5% | -3.9% | 5.0%
CCc1ccc(C2=NNC(=Nc3cccc(S(=O)(=O)N(C)C)c3)SC2)cc1 | u | 20.6µM* | u | 20.6µM* | u | u
CCOCC(=O)Nc1ccc(-c2cn3cccnc3n2)cc1 | i | 5.0% | i | -9.0% | -5.7% | 22.2%
O=C(CCCOc1ccc(Cl)cc1Cl)NNC(=O)c1ccc(NC(=O)c2ccccc2)cc1 | i | 6.3% | i | -1.4% | 4.1% | 13.8%

Screening data from PubChem.
